Laboratory results as given in PubChem BioAssay AID602410 (Johns Hopkins Ion Channel Center, 2012).
Among all 340,000 compounds or so, about 2,800 (0.82%) were called active.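 Rule for the calls: active = B-score under library mean minus 4 SD, starting fluorescence ratio at most library mean plus 5 SD; inactive = the rest.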 The sample as a whole holds a higher share of actives than the screen did.

Each compound was assayed against Potassium channel subfamily K member 3 (Homo sapiens) (UniProt O14649) (assay: blockers of TASK1 two-pore potassium channel – CHO cells, FluxOR thallium flux, B-score, primary screen (AID 602410;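 for B-score: more negative B-score means stronger inhibition of thallium flux through KCNK3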)). Conditions: CHO-KCNK3 thallium flux, FluxOR fluorescence, at 10 µM; stronger effect = lower value.
Sequence of Potassium channel subfamily K member 3 (Homo sapiens) (O14649 whole entry, looked up): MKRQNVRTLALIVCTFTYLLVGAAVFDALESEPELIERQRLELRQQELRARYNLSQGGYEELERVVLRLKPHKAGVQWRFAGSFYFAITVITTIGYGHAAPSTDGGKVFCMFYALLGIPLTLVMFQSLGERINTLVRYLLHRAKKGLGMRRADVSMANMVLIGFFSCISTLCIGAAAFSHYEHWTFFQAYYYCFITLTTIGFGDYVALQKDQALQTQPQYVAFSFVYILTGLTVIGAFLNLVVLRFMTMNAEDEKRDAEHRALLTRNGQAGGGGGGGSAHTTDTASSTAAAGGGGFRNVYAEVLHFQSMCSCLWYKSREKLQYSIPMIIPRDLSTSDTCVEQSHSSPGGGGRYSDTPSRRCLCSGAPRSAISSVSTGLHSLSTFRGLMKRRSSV

Compound	B-score
COc1ccc2c3c(c(=O)oc2c1OCC(=O)C(C)(C)C)CCCC3	inactive
CCCc1cc(C(=O)N2CCCC(CO)(CCCc3ccccc3)C2)n(C)n1 (stereo unspecified)	-9.3 (active)
CCc1ccc(C(CNc2nc(C(F)(F)F)nc3ccccc23)N(C)C)cc1 (stereo unspecified)	inactive
Cc1cc(OCC(=O)Nc2c(C)n(C)n(-c3ccccc3)c2=O)ccc1[N+](=O)[O-]	inactive
COc1cc(C(c2c(NC(=O)c3ccco3)sc(C)c2C)N2CCOCC2)cc(OC)c1OC (stereo unspecified)	inactive
CCCC(=O)Nc1ccccc1N1CCN(C(=O)c2ccccc2)CC1	inactive
O=C(OCC(O)C(O)COC(=O)c1ccccc1)c1ccccc1 (stereo unspecified)	inactive
O=C(Nc1ccccc1N1CCCC1)c1ccc2ccccc2c1	-8.97 (active)
Cc1nc(N2CCC(C)CC2)c2c(C)c(C(=O)Nc3cc(F)ccc3C)sc2n1	inactive
COc1ccccc1C(=O)Nc1ccccc1C(=O)Nc1ccccc1	inactive
COc1cc(/C=N/N2CCN(c3ccccc3)CC2)ccc1OC(C)=O	inactive
CNc1ccc([N+](=O)[O-])cc1C(=O)O	inactive
Cc1cc(C)cc(NC(=S)NCCc2c[nH]c3ccccc23)c1	inactive
CC(c1ccccn1)N(CCN(C)C)C(=S)Nc1ccccc1F (stereo unspecified)	inactive
COc1ccccc1OCc1nnc(SCC(N)=O)n1-c1ccccc1	inactive
O=C(CSc1nnc2n1CCCN2)c1ccccc1	inactive
O=C1CCCN2N=C(SCC(=O)Nc3ccc(Br)cc3)SC2=N1	inactive
CC(=O)N1c2ccc(S(=O)(=O)N3CCC(C(=O)N4CCN(c5ccccc5)CC4)CC3)cc2CC1C (stereo unspecified)	inactive
COc1ccc(C)cc1NC(=O)CNCc1cccs1	inactive
COc1ccc(N2CCN(C(=O)CNC(=O)c3ccc(Br)o3)CC2)cc1	inactive
COc1cccc2cc(C(C)N(CCCN3CCOCC3)C(=O)Nc3ccc(Cl)cc3)oc12 (stereo unspecified)	-10.2 (active)
CCOc1ccc(OCC)c(NC(=O)C(NS(=O)(=O)c2ccc3c(c2)oc(=O)n3C)C(C)C)c1 (stereo unspecified)	inactive
Cc1cc(C(=O)NCCc2ccc(Cl)cc2)n(-c2ccccc2)n1	inactive
O=C(CC(c1ccccc1)c1cc(Cl)ccc1O)NCCN1CCOCC1 (stereo unspecified)	inactive
Cc1cccc(C(=O)N2CCN(S(=O)(=O)N3CCCCC3)CC2)c1	inactive
CN(CC(=O)Nc1ccc(F)cc1)CC(=O)Nc1ccc(Cl)c(S(=O)(=O)N2CCOCC2)c1	inactive

Compound	B-score
COc1ccc(Cc2nnc(N/N=C/c3ccccc3O)[nH]c2=O)cc1OC	inactive
COc1ccc(CN2CCN(C(=O)c3cc(C4CC4)nn3-c3ccccc3)CC2)cc1F	inactive
O=[N+]([O-])c1ccc(N/N=C2/CCCCC2c2ccccn2)c([N+](=O)[O-])c1 (stereo unspecified)	inactive
O=C(Cc1ccc(S(=O)(=O)N2CCOCC2)s1)NCCC(c1ccccc1)c1ccccc1	inactive
CCCNC(=O)CSc1nc(Cc2ccccc2)nc2ccccc12	inactive
Cc1nn(CC(=O)Nc2nc3ccccc3s2)c(C)c1[N+](=O)[O-]	-10.5 (active)
CNS(=O)(=O)c1cccc(C(=O)NCC2CCCCC2)c1	inactive
Fc1ccc(Cn2nnnc2C(c2cccs2)N2CCCCCC2)cc1 (stereo unspecified)	inactive
N#Cc1c(NC(=O)CSc2nc3ccccc3c(=O)n2Cc2ccco2)sc2c1CCCC2	inactive
N/C(Cc1ccc([N+](=O)[O-])cc1)=N\OC(=O)COc1ccc2ccccc2c1	-8.91 (active)
O=C(c1cc(COc2cccc(C(F)(F)F)c2)on1)N1CCSCC1	inactive
CCc1nc(SCC(=O)NNC(=O)c2ccc(C)cc2)c2ccccc2n1	-8.73 (active)
COc1cccc(/C=N/Nc2cc(C)nc(-c3ccccc3O)n2)c1O	-11.6 (active)
CC1CCc2sc(C(=O)NCC(c3ccco3)N3CCCCC3)cc2C1 (stereo unspecified)	inactive
CN1CCN(CCC(=O)N/N=C/C=C2\N(C)c3ccccc3C2(C)C)CC1	inactive
CC(C)N(Cc1nc(-c2ccc3c(c2)OCO3)no1)CC1CCC(=O)N1 (stereo unspecified)	inactive
O=C(NCCc1ccccc1)c1cccc(NC(=O)c2ccccc2)c1	inactive
O=C(Cc1ccc(S(=O)(=O)N2CCOCC2)s1)Nc1ccc(Br)c(C(F)(F)F)c1	-9.72 (active)
Cc1ccc(S(=O)(=O)NCc2cn3ccsc3n2)c(C)c1	-20.8 (active)
Cc1onc(-c2ccccc2)c1C(=O)N=C(N)c1ccc(Cl)cc1	inactive
COc1cc(Cl)c(S(=O)(=O)N2CCN(Cc3ccc4c(c3)OCO4)CC2)cc1Cl	-11.5 (active)
COCCCNCCOCCOc1ccc(Cl)cc1Br	inactive
COC(c1ccccc1)c1nnc(CCC(=O)N2CCN(CCOc3ccccc3)CC2)o1 (stereo unspecified)	inactive
COc1cccc(C(O)c2nc3ccccc3n2C)c1 (stereo unspecified)	inactive
O=C(CC1NCCNC1=O)Nc1cc(Cl)cc(Cl)c1 (stereo unspecified)	inactive
C/C(=N\Nc1ccc([N+](=O)[O-])cc1)c1ccc(-n2nncc2C(C)(C)C)cc1	inactive

Compound	B-score
O=C(Nc1ccc2c(c1)OCCO2)c1ccc(Cl)c(S(=O)(=O)N2CCCCC2)c1	inactive
Cc1ccc(Cl)cc1NC(=O)CN1CCN(S(=O)(=O)N2CCOCC2)CC1	inactive
CCCCn1c(N)c(N(CCOC)C(=O)c2cccc(S(=O)(=O)N(C)c3ccccc3)c2)c(=O)[nH]c1=O	inactive
O=C(c1cc2ccccc2o1)N1CCN(c2cccc(C(F)(F)F)c2)CC1	inactive
Cc1ccc(C(=O)N/C(=C\c2cn(S(=O)(=O)N(C)C)c3ccccc23)C(=O)N2CCCC2)cc1	inactive
CCOc1ccc(OCC)c(NC(=O)C2CCN(S(=O)(=O)c3c(C)noc3C)CC2)c1	inactive
C=CCc1cc(S(=O)(=O)c2ccc(O)c(CC=C)c2)ccc1O	-11 (active)
CCOc1ccc(C(C)=O)cc1COC(=O)c1cnc(Cl)c(Cl)c1	inactive
O=C(NNS(=O)(=O)c1ccccc1C(F)(F)F)c1cc2ncc(C(F)(F)F)cc2s1	inactive
COc1ccc(C(c2nnnn2C2CCCCC2)N2CCN(c3ccccc3F)CC2)cc1 (stereo unspecified)	inactive
N/C(=N\OC(=O)CCn1cccc(C(F)(F)F)c1=O)c1ccc(OC(F)(F)F)cc1	inactive
COc1ccccc1N1CCN(C(=O)c2cc3c(-c4ccc(Cl)cc4)nn(C)c3s2)CC1	-10.1 (active)
COc1cc(C(=O)Nc2oc(-c3ccccc3)c(-c3ccccc3)c2C#N)cc(OC)c1OC	-10.4 (active)
CCCCC(NC(=O)c1cccc(Br)c1)C(=O)O (stereo unspecified)	inactive
O=P(c1cccs1)(c1cccs1)c1cccs1	inactive
COc1ccc2c(c1)c(=O)c(C(=O)c1ccc(Cl)cc1)cn2CC(=O)Nc1ccc(F)cc1	inactive
Cn1nc(-c2ccc(Cl)cc2)c2cc(C(=O)NCc3ccco3)sc21	-13.2 (active)
O=C(CC1NCCc2ccccc21)Nc1cccc(Cl)c1 (stereo unspecified)	-8.87 (active)
O=C(NCCN1CCOCC1)Nc1cccc(Cl)c1	inactive
CSCc1cc(N2CCOCC2)nc(SCc2ccc(Cl)cc2Cl)n1	inactive
NS(=O)(=O)c1ccc(CCNC(=O)COC(=O)COc2cccc(C(F)(F)F)c2)cc1	inactive
Cc1nc(N2CCOCC2)c2c(C)c(C(=O)Nc3ccc(C(F)(F)F)cc3)sc2n1	-8.85 (active)
COC(=O)c1sc(SC)c(S(=O)(=O)C(C)C)c1N/N=C(\C#N)S(=O)(=O)c1ccccn1	inactive
COc1cc(C(=O)NCC(=O)N2CC=C(c3ccccc3)CC2)cc(OC)c1OC	inactive
O=C(NCc1ccccc1)C1=C[C@@H](c2ccc(C(F)(F)F)cc2)C[C@@H](OCc2ccc(CO)cc2)O1	inactive
Cc1cc([N+](=O)[O-])ccc1NC1CCCC1	inactive

Compound	B-score
CC(C)c1ccccc1OCC(O)CN(CC(O)COc1cccc2ccccc12)C(C)C (stereo unspecified)	-9.21 (active)
O=C(NCCCN1CCOCC1)c1ccc2c(c1)N(Cc1cccc(F)c1)C(=O)c1ccccc1S2	inactive
O=C(COC(=O)/C=C/c1ccc(S(=O)(=O)N2CCCCCC2)cc1)NCc1ccccc1Cl	inactive
CC1CCCN(CC(=O)Nc2cc(Cl)ccc2Oc2ccccc2)C1 (stereo unspecified)	-11.4 (active)
Cc1ccc(C(=O)Nc2ccc3c(c2)OCCO3)cc1S(=O)(=O)N1CCOCC1	inactive
COc1ccc(-c2nc(CN3CCN(c4ncccn4)CC3)c(C)o2)cc1C	inactive
O=C(O)c1ccc(NN=CC2=C(N3CCOCC3)/C(=C/c3ccccc3)CC2)cc1	-9.13 (active)
CN(C(=O)Cn1nnc(-c2ccc(F)cc2)n1)C1CCS(=O)(=O)C1 (stereo unspecified)	inactive
COc1ccccc1NC(=O)CCC(=O)N1CC(C)Oc2ccc(C)cc21 (stereo unspecified)	inactive
Cc1cccc2c1-c1sc(C(=O)NCCCN3CCc4ccccc4C3)cc1CO2	-9.55 (active)
Cc1ccc(C(=O)OCC(=O)NC(=O)Cc2ccccc2)c(O)c1	inactive
COc1cc(C(=O)NCC(=O)NCCSc2ccc(Br)cc2)cc(OC)c1OC	inactive
Cc1cccc(NC(=O)c2ccc(S(=O)(=O)N(C)c3ccccc3)cc2)n1	inactive
CCN(CC(=O)NCc1ccc(F)cc1)S(=O)(=O)c1ccc(Cl)s1	inactive
O=C(Nc1cccc(S(=O)(=O)Nc2ccc(Cl)cc2)c1)c1ccc2c(c1)OCCO2	-9.14 (active)
Cc1ccc(NC(=O)COC(=O)C2CC2)cc1S(=O)(=O)N1CCOCC1	inactive
COc1ccc(N2CCN(C3CCCCC3NS(=O)(=O)c3ccccc3)CC2)cc1 (stereo unspecified)	inactive
Cc1nc(N)sc1N=Nc1c(C)n(C)n(-c2ccccc2)c1=O	inactive
CC(NC(=S)Nc1ccccc1)C(c1cccs1)N1CCOCC1 (stereo unspecified)	inactive
CC(C)N1C(=O)N(c2ccccc2)C(C)(O)CC1(C)C (stereo unspecified)	inactive
CC12CN3CC(C)(CN(C1)C3c1ccc(Cl)cc1Cl)C2=O (stereo unspecified)	inactive
CCOc1ccc(S(=O)(=O)N2CCC(C(=O)OCc3ccc(OC)cc3)CC2)cc1	inactive
CCCCc1ccc(NC(=O)NCc2cccnc2)cc1	inactive
